Reference: the supplement of paper PMC3334620
Over roughly 33,000 sequences, “E-score (-0.5 to 0.5)” has its median near -0.013; the highest 2% begin near 0.3. This is one part of a sample in which the highest values are shown more often than they occur.

Target: T1, Msn1 (UniProt P22148)
T1 sequence: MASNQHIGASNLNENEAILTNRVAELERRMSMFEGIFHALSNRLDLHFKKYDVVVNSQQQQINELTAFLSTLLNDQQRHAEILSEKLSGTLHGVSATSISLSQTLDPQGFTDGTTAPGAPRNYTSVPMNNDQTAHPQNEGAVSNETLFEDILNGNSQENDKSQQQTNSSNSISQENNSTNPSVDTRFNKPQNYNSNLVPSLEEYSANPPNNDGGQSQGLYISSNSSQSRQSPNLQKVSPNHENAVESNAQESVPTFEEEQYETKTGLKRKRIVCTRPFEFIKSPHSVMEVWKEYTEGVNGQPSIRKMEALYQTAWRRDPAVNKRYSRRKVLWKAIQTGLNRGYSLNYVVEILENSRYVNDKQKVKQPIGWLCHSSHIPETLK
Assay: PBM E-score (8-mer binding enrichment) (E-score (-0.5 to 0.5)); higher = stronger / more preferred TF binding
Conditions: protein concentration: 200 nM; construct: GST-full length
Experimental: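 Universal 'all 10-mer' protein binding microarrays (Agilent AMADID 015681) probed with GST-tagged S. cerevisiae TFs (full-length or DBD) made by in vitro transcription/translation (PURExpress), about 100-200 nM. Bound TF was detected with fluorescent anti-GST. Each ungapped 8-mer (which stands for itself and its reverse complement) is scored by the PBM enrichment score (E-score), a modified Wilcoxon-Mann-Whitney statistic from -0.5 to +0.5, computed with the Universal PBM Analysis Suite. Scale: above 0.35 generally sequence-specific binding.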

| Sequence | PBM E-score |
| --- | --- |
| CGGGGTAC | -0.216 |
| AAACATGT | 0.17 |
| ATGTCAAG | 0.217 |
| AAGCGAGC | -0.0286 |
| GCATTTGA | 0.051 |
| GACAAACC | 0.445 |
| ATCCTACA | -0.189 |
| ACAAATGG | 0.345 |
| AACAAAGA | 0.139 |
| ACAGTGCC | 0.063 |
| TTACATAA | 0.0155 |
| CAAGGACA | 0.484 |
| CATATGCC | 0.00819 |
| ATGTGTCA | 0.217 |
| CACAAGTC | 0.0697 |
| TAGGGAAA | -0.0483 |
| ATGTCTAC | 0.313 |
| AAATGGAA | 0.131 |
| ACCATAAA | 0.173 |
| ATAGACGA | 0.0929 |
| GAAGACAC | 0.181 |
| CCAAATTA | 0.193 |
| AGGCGGTG | -0.217 |
| ACCGATAG | 0.0834 |
| GGTCACAA | -0.0198 |

| Sequence | PBM E-score |
| --- | --- |
| GTCGACAC | 0.141 |
| ACAGCTCG | -0.137 |
| CGAATGTA | -0.00301 |
| ACGTCCTG | 0.0274 |
| GTCCGACA | 0.322 |
| GGTACATA | 0.341 |
| AAGGACCA | -0.0926 |
| CGAGACAA | 0.365 |
| CTCCGAGA | 0.152 |
| GTATGACA | 0.294 |
| CCCTATAC | -0.129 |
| CAGGGACC | -0.273 |
| ATGAAGTC | -0.0197 |
| CACCCAAC | -0.201 |
| GCGGTCAC | -0.172 |
| AGGGGGCG | -0.416 |
| ATGTACTA | 0.233 |
| AGGGGACT | -0.151 |
| GACAGGAA | 0.323 |
| GAAGGACA | 0.471 |
| CTAGACAC | 0.0417 |
| CGCTCTGC | -0.112 |
| CACGACAA | 0.256 |
| AAAACGCC | 0.045 |
| ACGTTAGT | 0.0228 |

| Sequence | PBM E-score |
| --- | --- |
| AGGACCAC | -0.124 |
| AGGAATTC | -0.0844 |
| TGTAGACA | 0.261 |
| ACATGGAC | 0.326 |
| ATTCGGCC | 0.0205 |
| AAGCTGGT | -0.026 |
| ACTTGTCC | 0.467 |
| ACGGGCGG | -0.141 |
| GCATGACA | 0.199 |
| GTGACAGA | 0.161 |
| ATAAATTG | 0.225 |
| GTCGGGTA | 0.0767 |
| AACGAGCT | -0.0712 |
| AATCTTCA | 0.211 |
| AGGTCCCC | -0.299 |
| CCATTTTC | 0.136 |
| GCGGACAA | 0.44 |
| ATTGAGAG | -0.0651 |
| CGACAAAA | 0.423 |
| GTACGACA | 0.345 |
| ACGTACAT | 0.307 |
| ACAATCTA | 0.0825 |
| ATTCCTCG | 0.0159 |
| CCCATGTA | 0.0749 |
| GATACAAA | 0.313 |

| Sequence | PBM E-score |
| --- | --- |
| TGCGACAA | 0.338 |
| AGAGGTAG | -0.163 |
| ACTAATCA | 0.152 |
| GTGACGAA | -0.0509 |
| AGTCCACG | -0.059 |
| GTATGGAC | 0.335 |
| AACTTGAT | 0.321 |
| CCTGTCCG | 0.117 |
| TGCAGACA | 0.33 |
| ACACATCC | 0.0829 |
| GCTTTAGA | -0.0753 |
| ACCCGCGC | 0.0994 |
| TATGGAGA | 0.0848 |
| AGATTTTC | 0.0741 |
| AGAGTTAT | -0.0142 |
| ATATTTTG | 0.176 |
| ACGAGTAT | -0.134 |
| CGACATCA | 0.125 |
| GCCCGTCA | -0.234 |
| ATCGTCTA | 0.0246 |
| AAGAGACA | 0.288 |
| CCAAATAG | -0.0591 |
| CACGCTAG | -0.0343 |
| GTCCTAAC | 0.36 |
| CCTGCTTC | -0.172 |

| Sequence | PBM E-score |
| --- | --- |
| CCCGACAG | 0.052 |
| CCAAGAAA | 0.0697 |
| ACATAAAG | 0.224 |
| CCCCATAG | -0.15 |
| GCTGCTCC | -0.218 |
| AACATGAC | 0.0901 |
| CAATGCAG | -0.0326 |
| AAGTACAG | 0.0535 |
| ACGACAAC | 0.227 |
| ATTATGTA | 0.149 |
| AGGGACGC | -0.0191 |
| GACCTATC | 0.0973 |
| ATAGACAG | 0.202 |
| ATCCGAAC | -0.00081 |
| ATATGTAA | 0.131 |
| GGTGTCCA | 0.352 |
| AGTAAAAC | -0.0534 |
| AATGTCGG | 0.33 |
| GCCTTCGC | -0.098 |
| CCAGCTAG | -0.16 |
| CATAAAGC | -0.057 |
| CGACAGGC | -0.152 |
| CACAATCC | 0.119 |
| AGAGACAA | 0.375 |
| CGTAAGGA | -0.0491 |

| Sequence | PBM E-score |
| --- | --- |
| CGCGGTGC | -0.123 |
| GAGACATA | 0.448 |
| CTATGTGC | -0.0695 |
| GTCCTAAA | 0.365 |
| GATTGTCC | 0.458 |
| ATGTCTCG | 0.333 |
| TCTGTCCA | 0.363 |
| TGAGTGAA | -0.115 |
| AATGTCGC | 0.398 |
| AACATGTC | 0.401 |
| CGCGGACC | 0.0148 |
| ATAATGTC | 0.427 |
| CAGGCCGC | -0.144 |
| ATCCGAAT | 0.309 |
| AGACTTTA | 0.0848 |
| ATTTAATA | 0.336 |
| ATGTCAGC | 0.194 |
| ATTTGCAA | 0.103 |
| AGAGATAT | 0.0248 |
| ACTGAAGC | -0.0558 |
| TCCGGAGA | 0.0632 |
| ATGTCGCC | 0.115 |
| ATTTCGCA | 0.201 |
| GTGTCTGA | 0.185 |
| ATCCGAGA | 0.187 |

| Sequence | PBM E-score |
| --- | --- |
| GGCGGCCA | -0.161 |
| CCTGTCCC | 0.282 |
| GTAGACAA | 0.309 |
| GGAGACCA | -0.0845 |
| ATGTCCAC | 0.446 |
| CCAACGGC | -0.132 |
| AGCATGTG | -0.0619 |
| CGTAGACC | -0.151 |
| CCGACATA | 0.215 |
| CCAGTACA | 0.177 |
| AGCCCGCG | -0.185 |
| CCGAACGC | 0.158 |
| GGCAGACA | 0.079 |
| ATTAAAAA | 0.327 |
| GGTTAGAC | 0.076 |
| CCATGTCA | 0.164 |
| GACATGTC | 0.455 |
| CAGACAAC | 0.212 |
| CCGCTGAG | 0.00458 |
| AGCCACGA | -0.181 |
| GCGTCCCA | 0.0223 |
| ACATGTAA | 0.255 |
